Test results: PubChem BioAssay (EPA / NIEHS)
Active and inactive are the calls of the source. How the source made its calls: active means hit-call score of the fitted dose curve at least 0.9, where 1 is the maximum; inactive means score below 0.9.

Tests used:
Details in all cases: mRNA level, 48 h; actives raise or lower the signal
[1] = read-out: Cytochrome P450 (CYP1A2), CYP1A2 (gene 1544); experiment: LTEA_HepaRG_CYP1A2: Life Technologies and Expression Analysis (LTEA) Assay for Cytochrome P450 (CYP1A2) using HepaRG (AID 2283479)
Procedure, shortened: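 CYP1A2 transcript induction or loss, quantified by Fluidigm qRT-PCR against three housekeeping genes, was fitted bidirectionally against 0.5% DMSO controls. Human HepaRG cells received eight half-log concentrations from 100 uM over 48 h.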

[2] = read-out: cysteine-aspartic acid protease (CASP8), CASP8 (gene 841); experiment: LTEA_HepaRG_CASP8: Life Technologies and Expression Analysis (LTEA) Assay for cysteine-aspartic acid protease (CASP8) using HepaRG (AID 2283480)
Procedure, shortened: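 HepaRG, 48 h exposure, duplicate wells; 8 conc, half-log from 100 uM, 0.5% DMSO. Serum-free induction medium. CASP8 mRNA by TaqMan qRT-PCR, norm. ACTB/GAPDH/POLR2A; gain/loss fitted vs DMSO.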

[3] = read-out: Cytochrome P450 (CYP2B6), CYP2B6 (gene 1555); experiment: LTEA_HepaRG_CYP2B6: Life Technologies and Expression Analysis (LTEA) Assay for Cytochrome P450 (CYP2B6) using HepaRG (AID 2283481)
Procedure, shortened: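 HepaRG cells plated 48 h, switched to serum-free induction medium, then dosed 48 h (8 points, half-log from 100 uM, 0.5% DMSO). RNA isolated; CYP2B6 expression measured by qRT-PCR; gain or loss fitted relative to DMSO.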

[4] = read-out: Cytochrome P450 2C19 (Homo sapiens) (UniProt P33261); experiment: LTEA_HepaRG_CYP2C19: Life Technologies and Expression Analysis (LTEA) Assay for CYP2C19 using HepaRG (AID 2283482)
Procedure, shortened: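 Transcript levels of CYP2C19 were quantified by qRT-PCR after HepaRG cells were treated for 48 hours with test chemicals up to 100 uM (eight half-log concentrations, 0.5% DMSO vehicle). Gain or loss of signal was fitted relative to DMSO.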

[5] = read-out: CYP2C8 (gene 1558); experiment: LTEA_HepaRG_CYP2C8: Life Technologies and Expression Analysis (LTEA) Assay for CYP2C8 using HepaRG (AID 2283483)
Procedure, shortened: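 CYP2C8 mRNA induction or loss, by qRT-PCR normalized to ACTB/GAPDH/POLR2A, is read in HepaRG cells after 48 h treatment. Concentrations run from 100 uM down in half-log dilutions, with 0.5% DMSO as vehicle and baseline.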

[6] = read-out: CYP2C9 (gene 1559); experiment: LTEA_HepaRG_CYP2C9: Life Technologies and Expression Analysis (LTEA) Assay for CYP2C9 using HepaRG (AID 2283484)
Procedure, shortened: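 Cells plated 48 h, switched to serum-free induction medium, then treated in duplicate for 48 h at eight concentrations (max 100 uM, 0.5% DMSO). RNA then analysed by qRT-PCR for CYP2C9; curves fitted in both directions relative to DMSO.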

[7] = read-out: CYP2E1 (gene 1571); experiment: LTEA_HepaRG_CYP2E1: Life Technologies and Expression Analysis (LTEA) Assay for CYP2E1 using HepaRG (AID 2283485)
Procedure, shortened: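 HepaRG cells in serum-free induction medium exposed 48 h to test chemicals, 8 half-log concentrations up to 100 uM in 0.5% DMSO, duplicate. CYP2E1 mRNA by qRT-PCR, normalized to ACTB, GAPDH, POLR2A; bidirectional fit versus DMSO.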

[8] = read-out: CYP4A11 (gene 1579); experiment: LTEA_HepaRG_CYP4A11: Life Technologies and Expression Analysis (LTEA) Assay for CYP4A11 using HepaRG (AID 2283486)
Procedure, shortened: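 HepaRG, 48 h chem exposure, 8 conc (100 uM top, half-log), 0.5% DMSO vehicle; qRT-PCR readout, housekeeping-gene normalized; bidirectional curve fit vs DMSO baseline.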

[9] = read-out: Cytochrome P450 3A4 (Homo sapiens) (UniProt P08684); experiment: LTEA_HepaRG_CYP3A4: Life Technologies and Expression Analysis (LTEA) Assay for CYP3A4 using HepaRG (AID 2283487)
Procedure, shortened: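 Differentiated HepaRG cells in serum-free induction medium exposed in duplicate for 48 h to 8 half-log concentrations up to 100 uM in 0.5% DMSO. CYP3A4 mRNA measured by qRT-PCR normalized to ACTB, GAPDH and POLR2A; bidirectional fit versus DMSO.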

[10] = read-out: DNA damage-inducible transcript 3 (DDIT3), DDIT3 (gene 1649); experiment: LTEA_HepaRG_DDIT3: Life Technologies and Expression Analysis (LTEA) Assay for DNA damage-inducible transcript 3 (DDIT3) using HepaRG (AID 2283488)
Procedure, shortened: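 Differentiated human HepaRG cells in serum-free induction medium were exposed in duplicate for 48 h to 8 concentrations (top 100 uM, half-log steps, 0.5% DMSO). DDIT3 mRNA measured by TaqMan qRT-PCR, normalized to ACTB/GAPDH/POLR2A; bidirectional fit versus DMSO.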

Measured: AC50

Sequence of Cytochrome P450 3A4 (Homo sapiens) (P08684 whole entry, looked up): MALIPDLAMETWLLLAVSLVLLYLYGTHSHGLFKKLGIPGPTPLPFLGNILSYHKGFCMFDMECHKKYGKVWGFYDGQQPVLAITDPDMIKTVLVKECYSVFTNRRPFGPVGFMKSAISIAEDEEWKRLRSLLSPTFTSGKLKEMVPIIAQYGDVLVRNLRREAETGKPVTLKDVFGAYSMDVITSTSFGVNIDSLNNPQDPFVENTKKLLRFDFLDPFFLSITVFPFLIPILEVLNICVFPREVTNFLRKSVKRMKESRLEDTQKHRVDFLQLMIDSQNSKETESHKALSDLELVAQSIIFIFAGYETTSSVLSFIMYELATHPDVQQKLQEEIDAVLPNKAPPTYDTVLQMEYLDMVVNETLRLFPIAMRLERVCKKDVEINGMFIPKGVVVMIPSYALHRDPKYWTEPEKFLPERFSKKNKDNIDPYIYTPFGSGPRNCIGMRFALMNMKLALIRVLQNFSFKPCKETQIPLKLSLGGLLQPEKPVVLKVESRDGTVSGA
Sequence of Cytochrome P450 2C19 (Homo sapiens) (P33261 whole entry, looked up): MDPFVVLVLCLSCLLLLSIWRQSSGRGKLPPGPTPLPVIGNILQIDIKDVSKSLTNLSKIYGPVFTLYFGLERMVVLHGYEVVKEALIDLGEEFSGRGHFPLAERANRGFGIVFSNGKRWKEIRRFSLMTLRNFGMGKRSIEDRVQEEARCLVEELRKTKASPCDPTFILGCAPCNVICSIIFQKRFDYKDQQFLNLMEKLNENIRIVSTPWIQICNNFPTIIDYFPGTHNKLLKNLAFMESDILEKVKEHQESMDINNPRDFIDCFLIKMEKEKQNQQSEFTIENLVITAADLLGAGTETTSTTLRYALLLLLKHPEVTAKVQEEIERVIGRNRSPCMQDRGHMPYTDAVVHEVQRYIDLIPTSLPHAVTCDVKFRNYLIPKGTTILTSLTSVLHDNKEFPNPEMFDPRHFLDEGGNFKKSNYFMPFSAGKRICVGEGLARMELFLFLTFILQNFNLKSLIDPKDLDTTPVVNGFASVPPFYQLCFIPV

Cc1cccc([N+](=O)[O-])c1C
inactive: all assays above

CC1(C)NC(=O)NC1=O
inactive: all assays above

Cc1ccc(C)c(O)c1C
active: [1] 50 µM
inactive: all other assays above

O=c1[nH]cc(F)c(=O)[nH]1
active: [1] 51 µM | [7] 51 µM | [8] 51 µM
inactive: all other assays above

OC[C@@H](O)[C@@H](O)[C@H](O)[C@H](O)CO
inactive: all assays above

Cc1ccc(C)c(C)c1
inactive: all assays above

CCNc1cccc(C)c1
inactive: all assays above

CCCCCCCCCCCCCCCCCC(=O)O
inactive: all assays above

CC(CO)OC(C)CO (configuration not stated) (tested in a mixture with another compound)
inactive: all assays above

COCCOC[C@H](CC1(C(=O)NC2CCC(C(=O)O)CC2)CCCC1)C(=O)Oc1ccc2c(c1)CCC2 (some centres not stated)
inactive: all assays above

COc1cc(-c2nc(NC(=O)c3cc4cc(C)cc(C)c4n3CC(=O)O)sc2CCC2CCCCC2)c(OC)cc1Cl
active: [1] 4.88 µM | [2] 11 µM | [3] 5.76 µM | [4] 7.57 µM | [5] 6.7 µM | [6] 6.47 µM | [7] 7.86 µM | [8] 8.34 µM | [9] 7.45 µM | [10] 10.9 µM

Cc1cccc(C)c1O
inactive: all assays above

c1cc(-c2ccncc2)ccn1
active: [1] 50 µM
inactive: all other assays above

O=C(OCCCCCOC(=O)c1ccccc1)c1ccccc1
inactive: [6] | [7] | [9]
active: [1] 1.58 µM | [2] 0.942 µM | [3] 0.969 µM | [4] 2.44 µM | [5] 0.726 µM | [8] 1.94 µM | [10] 1.38 µM

CCc1c(C(=O)NN2CCCCC2)nn(-c2ccc(Cl)cc2Cl)c1-c1ccc(Br)cc1
inactive: [2]
active: [1] 91.8 µM | [3] 30 µM | [4] 34.6 µM | [5] 23.6 µM | [6] 30.4 µM | [7] 22.4 µM | [8] 15.9 µM | [9] 31.7 µM | [10] 32.5 µM

CCCCCC(=O)O
active: [1] 63.7 µM
inactive: all other assays above

Oc1ccc2c(c1)OC[C@@H](N1CCC(O)(c3ccc(F)cc3)CC1)[C@H]2O
inactive: all assays above

CCCCCCCCCCCC(=O)OC
active: [1] 66.9 µM
inactive: all other assays above

CCCCCCOCCO
inactive: all assays above

Cc1oc(-c2ccccc2)nc1CCOc1cccc2c1ccn2CCC(=O)O
inactive: [1]
active: [2] 50 µM | [3] 88.5 µM | [4] 83.4 µM | [5] 80.5 µM | [6] 77.9 µM | [7] 62.6 µM | [8] 85.9 µM | [9] 80.1 µM | [10] 79.2 µM

NC(=O)Cn1c(=O)cc(CCN2CCN(c3nccc4sccc34)CC2)c2ccc(F)cc21
active: [6] 78 µM | [7] 87.6 µM | [8] 65.4 µM | [9] 5.56 µM | [10] 65.2 µM
inactive: [1] | [2] | [3] | [4] | [5]

C=CCOC(=O)c1ccccc1C(=O)OCC=C
inactive: all assays above

C[Si]1(C)O[Si](C)(C)O[Si](C)(C)O[Si](C)(C)O1
inactive: all assays above

Cc1nc(-c2ccc3c(c2)CCN(CCC2CCC(NC(=O)/C=C/c4ccc(F)cc4)CC2)CC3)no1 (configuration not stated)
inactive: all assays above

Cc1ccc(Cl)cc1
inactive: all assays above

O=C(N[C@@H](Cc1ccccc1)[C@@H](O)C(=O)N1C[C@@H](O)[C@@H](O)C1)c1cc2cc(Cl)ccc2[nH]1
inactive: [2] | [5] | [7] | [9]
active: [1] 74.1 µM | [3] 11.9 µM | [4] 4.24 µM | [6] 12.5 µM | [8] 89.9 µM | [10] 73.1 µM

COCCOCCOC
active: [1] 0.95 µM | [2] 1.57 µM | [3] 0.993 µM | [5] 0.712 µM | [10] 1.38 µM
inactive: all other assays above

CC1(C)CC(N=C=O)CC(C)(CN=C=O)C1 (configuration not stated)
active: [7] 24 µM
inactive: all other assays above

Cc1nc(C)nc(N2C[C@@H](C)N(c3ccnc([C@@H](C)O)n3)[C@@H](C)C2)n1
active: [6] 25 µM | [8] 9.39 µM
inactive: all other assays above

CCCc1cc(=O)[nH]c(=S)[nH]1
active: [1] 23.7 µM
not listed: [3]
inactive: all other assays above

Cc1ccc(C(C)C)c(O)c1
not listed: [3]
inactive: all other assays above

CC(=O)OCCOCCOCCOC(C)=O
inactive: all assays above

C=CCc1ccc(O)c(OC)c1
not listed: [3]
inactive: all other assays above

COc1cc(C=O)ccc1O
not listed: [3]
inactive: all other assays above

CCCCOC(=O)CCCCCCCCC(=O)OCCCC
not listed: [3]
inactive: all other assays above

Cc1c(C(=O)O)c(O)cc2c1C(=O)c1c(O)c([C@@H]3O[C@H](CO)[C@@H](O)[C@H](O)[C@H]3O)c(O)c(O)c1C2=O
not listed: [3]
inactive: all other assays above

COC(=O)c1ccc(O)cc1
inactive: all assays above

CCOC(=O)CCC(=O)OCC
active: [2] 87.3 µM | [3] 19.3 µM
inactive: all other assays above

CC(=O)C(C)=CC1C(C)=CCCC1(C)C (configuration not stated)
not listed: [3]
inactive: all other assays above

COc1ccc(S(=O)(=O)N2C(=O)[C@@](c3ccccc3OC)(N3C[C@H](O)C[C@H]3C(=O)N(C)C)c3cc(Cl)ccc32)c(OC)c1
active: [1] 22.2 µM | [4] 21.5 µM | [5] 23 µM | [6] 20.5 µM | [7] 33.6 µM | [8] 26.6 µM | [9] 32.9 µM | [10] 73.8 µM
inactive: [2]

CCCCCCCC=O
active: [1] 50 µM | [10] 9.92 µM
inactive: all other assays above
